{
  "source": "PubChem BioAssay AID1159580",
  "about": "(chemical genetic matrix, 2015)",
  "experiment": "chemical genetic growth profiling, strain panel (AID 1159580);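 also: tested at 20 µM; growth read once vehicle control cultures reached saturation at 30 °C; 1 = growth at the plate median or of vehicle wells; lower values mean less growth of the strain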",
  "settings": "S. cerevisiae deletion strains, growth OD",
  "note": "Values joined by “and” are separate entries in the source; they are usually repeats but may differ in a detail not shown here. Equal values may be shown once. The campaign covered roughly 5,500 compounds. About 2,000 (36%) were called active. About 18% were inconclusive and are not listed. Rule as the data show it: active = normalized growth mostly below about 0.91 (no sharp cut-off); inconclusive = no clear call, values can overlap the other calls; inactive = mostly above about 0.92. The list shows a part of the results.",
  "data": [
    {"smiles": "C/C(=C\\CO)CC[C@H](C)CCC[C@H](C)CCCC(C)C", "values": [
      {"measurement": "normalized growth", "setting": "locus YAL021C, strain ccr4, stronger effect = lower value", "value": "1.12 [resistant] (active)"},
      {"measurement": "normalized growth", "setting": "locus YAL026C, strain drs2, stronger effect = lower value", "value": "1.12 [resistant] (active)"},
      {"measurement": "normalized growth", "setting": "locus YAL030W, strain snc1, stronger effect = lower value", "value": "1.13 [resistant] (active)"},
      {"measurement": "normalized growth", "setting": "locus YBL061C, strain skt5, stronger effect = lower value", "value": "0.97 (inactive)"},
      {"measurement": "normalized growth", "setting": "locus YBR009C, strain hhf1, stronger effect = lower value", "value": "1.12 [resistant] (active)"},
      {"measurement": "normalized growth", "setting": "locus YBR021W, strain FUR4, stronger effect = lower value", "value": "1 (inactive)"},
      {"measurement": "normalized growth", "setting": "locus YBR023C, strain chs3, stronger effect = lower value", "value": "0.974 (inactive)"},
      {"measurement": "normalized growth", "setting": "locus YBR171W, strain sec66, stronger effect = lower value", "value": "1.11 (inactive)"},
      {"measurement": "normalized growth", "setting": "locus YBR229C, strain ROT2, stronger effect = lower value", "value": "1.04 (inactive)"},
      {"measurement": "normalized growth", "setting": "locus YBR231C, strain swc5, stronger effect = lower value", "value": "0.976 (inactive)"},
      {"measurement": "normalized growth", "setting": "locus YBR279W, strain paf1, stronger effect = lower value", "value": "0.993 (inactive)"},
      {"measurement": "normalized growth", "setting": "locus YCL011C, strain gbp2, stronger effect = lower value", "value": "1.14 [resistant] (active)"},
      {"measurement": "normalized growth", "setting": "locus YCL016C, strain dcc1, stronger effect = lower value", "value": "0.976 (inactive)"},
      {"measurement": "normalized growth", "setting": "locus YCL029C, strain bik1, stronger effect = lower value", "value": "1.08 (inactive)"},
      {"measurement": "normalized growth", "setting": "locus YCL061C, strain MRC1, stronger effect = lower value", "value": "1.11 [resistant] (active)"},
      {"measurement": "normalized growth", "setting": "locus YCL069W, strain vba3, stronger effect = lower value", "value": "1.11 [resistant] (active)"},
      {"measurement": "normalized growth", "setting": "locus YCR088W, strain abp1, stronger effect = lower value", "value": "1.12 [resistant] (active)"},
      {"measurement": "normalized growth", "setting": "locus YDL005C, strain med2, stronger effect = lower value", "value": "1.14 [resistant] (active)"},
      {"measurement": "normalized growth", "setting": "locus YDL035C, strain GPR1, stronger effect = lower value", "value": "1.07 (inactive)"},
      {"measurement": "normalized growth", "setting": "locus YDL040C, strain nat1, stronger effect = lower value", "value": "0.973 (inactive)"},
      {"measurement": "normalized growth", "setting": "locus YDL074C, strain BRE1, stronger effect = lower value", "value": "1.1 (inactive)"},
      {"measurement": "normalized growth", "setting": "locus YDL101C, strain DUN1, stronger effect = lower value", "value": "1.08 (inactive)"},
      {"measurement": "normalized growth", "setting": "locus YDL185W, strain tfp1, stronger effect = lower value", "value": "1.11 [resistant] (active)"},
      {"measurement": "normalized growth", "setting": "locus YDL192W, strain arf1, stronger effect = lower value", "value": "1.13 [resistant] (active)"},
      {"measurement": "normalized growth", "setting": "locus YDR001C, strain nth1, stronger effect = lower value", "value": "1.13 [resistant] (active)"},
      {"measurement": "normalized growth", "setting": "locus YDR069C, strain doa4, stronger effect = lower value", "value": "1.15 [resistant] (active)"},
      {"measurement": "normalized growth", "setting": "locus YDR101C, strain arx1, stronger effect = lower value", "value": "1.11 [resistant] (active)"},
      {"measurement": "normalized growth", "setting": "locus YDR137W, strain rgp1, stronger effect = lower value", "value": "0.93 (inactive)"},
      {"measurement": "normalized growth", "setting": "locus YDR150W, strain NUM1, stronger effect = lower value", "value": "1.1 [resistant] (active)"},
      {"measurement": "normalized growth", "setting": "locus YDR159W, strain sac3, stronger effect = lower value", "value": "1.05 (inactive)"},
      {"measurement": "normalized growth", "setting": "locus YDR162C, strain NBP2, stronger effect = lower value", "value": "1.11 (inactive)"},
      {"measurement": "normalized growth", "setting": "locus YDR195W, strain ref2", "value": "1.09 (inactive)"},
      {"measurement": "normalized growth", "setting": "locus YDR297W, strain sur2, stronger effect = lower value", "value": "1.13 [resistant] (active)"},
      {"measurement": "normalized growth", "setting": "locus YDR318W, strain mcm21, stronger effect = lower value", "value": "1.13 [resistant] (active)"},
      {"measurement": "normalized growth", "setting": "locus YDR334W, strain swr1, stronger effect = lower value", "value": "1.14 [resistant] (active)"},
      {"measurement": "normalized growth", "setting": "locus YDR335W, strain msn5, stronger effect = lower value", "value": "1.13 [resistant] (active)"},
      {"measurement": "normalized growth", "setting": "locus YDR388W, stronger effect = lower value", "value": "1.12 [resistant] (active)"},
      {"measurement": "normalized growth", "setting": "locus YDR392W, strain spt3, stronger effect = lower value", "value": "1.11 (inactive)"},
      {"measurement": "normalized growth", "setting": "locus YDR502C, strain sam2, stronger effect = lower value", "value": "1.16 [resistant] (active)"},
      {"measurement": "normalized growth", "setting": "locus YEL003W, strain gim4, stronger effect = lower value", "value": "1.13 [resistant] (active)"},
      {"measurement": "normalized growth", "setting": "locus YEL037C, strain rad23, stronger effect = lower value", "value": "1.13 [resistant] (active)"},
      {"measurement": "normalized growth", "setting": "locus YEL061C, strain CIN8 (second series), stronger effect = lower value", "value": "1.14 [resistant] (active)"},
      {"measurement": "normalized growth", "setting": "locus YEL061C, strain CIN8, stronger effect = lower value", "value": "1.09 [resistant] (active)"},
      {"measurement": "normalized growth", "setting": "locus YER015W, strain faa2, stronger effect = lower value", "value": "1.12 [resistant] (active)"},
      {"measurement": "normalized growth", "setting": "locus YER016W, strain bim1, stronger effect = lower value", "value": "0.97 (inactive)"},
      {"measurement": "normalized growth", "setting": "locus YER110C, stronger effect = lower value", "value": "1.14 [resistant] (active)"},
      {"measurement": "normalized growth", "setting": "locus YER111C, strain swi4, stronger effect = lower value", "value": "1.06 (inactive)"},
      {"measurement": "normalized growth", "setting": "locus YER155C, strain BEM2 (second series), stronger effect = lower value", "value": "1.07 (inactive)"},
      {"measurement": "normalized growth", "setting": "locus YER155C, strain BEM2, stronger effect = lower value", "value": "1.02 (inactive)"},
      {"measurement": "normalized growth", "setting": "locus YER167W, strain BCK2, stronger effect = lower value", "value": "1.01 (inactive)"},
      {"measurement": "normalized growth", "setting": "locus YFR010W, strain ubp6, stronger effect = lower value", "value": "1.18 [resistant] (active)"},
      {"measurement": "normalized growth", "setting": "locus YGL078C, strain dbp3, stronger effect = lower value", "value": "1.13 [resistant] (active)"},
      {"measurement": "normalized growth", "setting": "locus YGL086W, strain mad1, stronger effect = lower value", "value": "1.09 [resistant] (active)"},
      {"measurement": "normalized growth", "setting": "locus YGL167C, strain pmr1, stronger effect = lower value", "value": "0.962 (inactive)"},
      {"measurement": "normalized growth", "setting": "locus YGL173C, strain kem1, stronger effect = lower value", "value": "1.1 [resistant] (active)"},
      {"measurement": "normalized growth", "setting": "locus YGL227W, strain vid30, stronger effect = lower value", "value": "1.12 [resistant] (active)"},
      {"measurement": "normalized growth", "setting": "locus YGL240W, strain doc1, stronger effect = lower value", "value": "1.13 [resistant] (active)"},
      {"measurement": "normalized growth", "setting": "locus YGL248W, strain PDE1, stronger effect = lower value", "value": "1.06 (inactive)"},
      {"measurement": "normalized growth", "setting": "locus YGL253W, strain hxk2, stronger effect = lower value", "value": "1.12 [resistant] (active)"},
      {"measurement": "normalized growth", "setting": "locus YGR078C, strain PAC10, stronger effect = lower value", "value": "1.13 (inactive)"},
      {"measurement": "normalized growth", "setting": "locus YGR135W, strain pre9, stronger effect = lower value", "value": "1.15 [resistant] (active)"},
      {"measurement": "normalized growth", "setting": "locus YGR229C, strain SMI1, stronger effect = lower value", "value": "1.14 (inactive)"},
      {"measurement": "normalized growth", "setting": "locus YGR252W, strain gcn5, stronger effect = lower value", "value": "1.1 (inactive)"},
      {"measurement": "normalized growth", "setting": "locus YHR013C, strain ard1, stronger effect = lower value", "value": "0.945 (inactive)"},
      {"measurement": "normalized growth", "setting": "locus YHR027C, strain rpn1, stronger effect = lower value", "value": "1.14 [resistant] (active)"},
      {"measurement": "normalized growth", "setting": "locus YHR030C, strain SLT2, stronger effect = lower value", "value": "1.09 [resistant] (active) and 0.974 (inactive)"},
      {"measurement": "normalized growth", "setting": "locus YHR079C, strain IRE1 (second series), stronger effect = lower value", "value": "1.13 [resistant] (active)"},
      {"measurement": "normalized growth", "setting": "locus YHR079C, strain IRE1, stronger effect = lower value", "value": "0.966 (inactive)"},
      {"measurement": "normalized growth", "setting": "locus YHR094C, strain hxt1, stronger effect = lower value", "value": "1.14 [resistant] (active)"},
      {"measurement": "normalized growth", "setting": "locus YHR129C, strain ARP1, stronger effect = lower value", "value": "1.08 (inactive)"},
      {"measurement": "normalized growth", "setting": "locus YHR142W, strain chs7, stronger effect = lower value", "value": "1.09 (inactive)"},
      {"measurement": "normalized growth", "setting": "locus YHR200W, strain rpn10, stronger effect = lower value", "value": "1.13 [resistant] (active)"},
      {"measurement": "normalized growth", "setting": "locus YIL066C, strain RNR3, stronger effect = lower value", "value": "1.09 (inactive)"},
      {"measurement": "normalized growth", "setting": "locus YIL073C, strain SPO22, stronger effect = lower value", "value": "1.25 (inactive)"},
      {"measurement": "normalized growth", "setting": "locus YIL125W, strain kgd1, stronger effect = lower value", "value": "1.12 [resistant] (active)"},
      {"measurement": "normalized growth", "setting": "locus YIR030C, strain dcg1, stronger effect = lower value", "value": "1.13 [resistant] (active)"},
      {"measurement": "normalized growth", "setting": "locus YJL092W, strain hpr5, stronger effect = lower value", "value": "1.13 [resistant] (active)"},
      {"measurement": "normalized growth", "setting": "locus YJL095W, strain BCK1 (second series), stronger effect = lower value", "value": "1.02 (inactive)"},
      {"measurement": "normalized growth", "setting": "locus YJL095W, strain BCK1, stronger effect = lower value", "value": "1.1 (inactive) and 0.966 (inactive)"},
      {"measurement": "normalized growth", "setting": "locus YJL115W, strain asf1, stronger effect = lower value", "value": "1.14 [resistant] (active)"},
      {"measurement": "normalized growth", "setting": "locus YJL129C, strain trk1, stronger effect = lower value", "value": "1.09 (inactive)"},
      {"measurement": "normalized growth", "setting": "locus YJL134W, strain LCB3, stronger effect = lower value", "value": "1.09 [resistant] (active)"},
      {"measurement": "normalized growth", "setting": "locus YJL154C, strain vps35, stronger effect = lower value", "value": "1.13 [resistant] (active)"},
      {"measurement": "normalized growth", "setting": "locus YJL164C, strain tpk1, stronger effect = lower value", "value": "1.13 [resistant] (active)"},
      {"measurement": "normalized growth", "setting": "locus YJL166W, strain qcr8, stronger effect = lower value", "value": "1.13 [resistant] (active)"},
      {"measurement": "normalized growth", "setting": "locus YJL168C, strain set2, stronger effect = lower value", "value": "1.13 [resistant] (active)"},
      {"measurement": "normalized growth", "setting": "locus YJL187C, strain SWE1 (second series), stronger effect = lower value", "value": "1.1 (inactive)"},
      {"measurement": "normalized growth", "setting": "locus YJL187C, strain SWE1, stronger effect = lower value", "value": "1.07 (inactive)"},
      {"measurement": "normalized growth", "setting": "locus YJR043C, strain POL32, stronger effect = lower value", "value": "1.12 (inactive)"}
    ]}
  ]
}
